# Sampled rows, rich in hits. Any-hit rate of the full collection: about 4.6%.
# D1 antag: human D1 dopamine receptor antagonism; HEK293 TREx D1 cells, calcium flux, dopamine EC80; stronger effect = lower value; activity change, negative = inhibition, % at 10 µM; P21728; AID 504652; hit rate 3.2% among 360,000; in the data active = activity change below about -30%; also: % is scaled to controls: 0 for no effect and ±100 for the full control effect
# Target sequence (P21728 whole entry, looked up): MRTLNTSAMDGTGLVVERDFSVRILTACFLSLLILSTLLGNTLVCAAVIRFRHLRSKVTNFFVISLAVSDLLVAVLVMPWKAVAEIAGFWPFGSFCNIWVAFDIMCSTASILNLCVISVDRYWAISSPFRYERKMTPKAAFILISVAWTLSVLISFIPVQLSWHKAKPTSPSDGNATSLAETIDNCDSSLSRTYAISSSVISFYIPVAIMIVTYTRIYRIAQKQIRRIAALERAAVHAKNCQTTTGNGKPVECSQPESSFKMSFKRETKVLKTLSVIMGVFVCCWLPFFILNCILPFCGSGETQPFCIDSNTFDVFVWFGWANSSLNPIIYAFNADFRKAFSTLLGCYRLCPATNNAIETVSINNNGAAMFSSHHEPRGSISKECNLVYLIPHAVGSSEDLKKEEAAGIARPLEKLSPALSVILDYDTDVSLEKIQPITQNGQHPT
#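 Calcium flux readout: force-coupled, inducible Hek293 Trex D1 line, cells induced overnight at 30 C with tetracycline, dye-loaded 30–90 min at RT. Antagonism scored against EC80 dopamine challenge given 180 s after compound.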
# TRHR enhancer-1: allosteric enhancers of human TRH receptor; P34981; TRHR cells, fluo-8 calcium fluorescence, EC20 TRH enhancement; enhancement, % at 2 µM; hit rate 0.66% among 360,000; in the data active = enhancement above about 30%; also: 0% is about no effect
#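 Enhancer read-out: after compound pinning and an initial kinetic agonist-mode read, an EC20 of TRH (10 nM final) was injected and fluo-8 calcium signal (Ex 480/Em 530) followed at 1 s/cycle for 100 cycles in TRHR-expressing cells.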
# TRHR agonist-1: agonists of human TRH receptor; AID 493084; hit rate 0.18% among 360,000; activation, % at 2 µM; TRHR cells, calcium flux fluo-8, FDSS agonist mode; P34981; also: 0% is about no effect
#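 Steps: seed TRHR cells overnight; add fluo-8 no-wash Ca dye, RT 30 min–1.5 h; record 10 s baseline; pin-transfer compounds; monitor fluorescence 1 cycle/s for the agonist window. Calcium increases flag candidate agonists.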
# D1 PAM: human D1 dopamine receptor positive modulation | P21728 | HEK293 TREx D1 cells, calcium flux, dopamine EC20 potentiation | potentiation, % at 10 µM | hit rate 0.036% among 360,000; in the data active = potentiation above about 30%; also: 0% is about no effect
# D1 ag: agonists of human D1 dopamine receptor; HEK293 T-REx D1 cells, calcium flux, agonist mode; hit rate 1% among 360,000; activation, % at 2 µM; also: 0% is about no effect
#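 Inducible HEK293 T-REx D1 cells, force-coupled to calcium signalling, were plated at 4000 cells/well with tetracycline and held overnight at 30 C. After no-wash calcium dye loading, compound-evoked calcium rise over 180 s flagged agonists.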
# TRHR enhancer-2: confirmation of human TRH receptor allosteric enhancers; 970 tested, under 10 active; shares compounds with TRHR enhancer-1; TRH receptor cell assay, enhancer confirmation qHTS; AID 493076; activity change, negative = inhibition, % at 46.1 µM; active = well fitted curve in the direction sought with a large enough effect; inconclusive = small, poorly fitted or top-dose-only effect, or another doubt; inactive = no such curve, though single readings can be large; an effect the other way counts as inactive or inconclusive;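 also: compound effect scored on response to added TRH at EC20 of 10 nM; 0% is about no effect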
# TRHR agonist-2: confirmation of human TRH receptor agonists | TRHR-expressing cells, agonist activation read-out | shares compounds with TRHR enhancer-1 | hit rate 8% among 970 | Potency, µM (titrated, usually from 46.1 µM), for the others: at the top dose activation, most hits filed as activators; active = well fitted curve in the direction sought with a large enough effect; inconclusive = small, poorly fitted or top-dose-only effect, or another doubt; inactive = no such curve, though single readings can be large; an effect the other way counts as inactive or inconclusive; also: potency is read from the fitted curve at half-maximal effect; 0% is about no effect; nearly all actives have a fitted effect of over 75% in size
# * hit, by the source's call; ? = inconclusive; nt = not tested or not shown; ! = repeats disagree. Rule as the data show it, unless noted: active = activation above about 30%; inactive = the rest.
SMILES,D1 antag,TRHR enhancer-1,TRHR agonist-1,D1 PAM,D1 ag,TRHR enhancer-2,TRHR agonist-2
CCOC(=O)c1c(C=O)c2ccccc2n1Cc1ccccc1,-5,-3,1,2,8,nt,nt
C[C@H]1C(=O)O[C@@H]2CCN3CC=C(COC(=O)[C@](C)(O)[C@]1(C)O)[C@H]23,19,43*,1,-2,0,0,-1%
NC1CCc2cc(O)c(O)cc2C1 (stereo not given),-102*,0,0,-10,77*,nt,nt
CC1CCCCC1NC1CCN(C)CC1 (stereo not given),2,1,3,-7,1,nt,nt
CNP(=O)(Oc1ccccc1)OC12CC3CC(CC(C3)C1)C2 (stereo not given),14,4,0,0,0,nt,nt
COc1ccc(C(=O)Oc2cccc3cccnc23)cc1S(=O)(=O)N1CCOCC1,4,-6,0,4,1,nt,nt
CCOC(=O)C1(CCc2ccccc2)CCN(Cc2cccc3cnccc23)CC1,-45*,-4,-2,-5,0,nt,nt
Cc1cc(C)cc(NC(=O)CCNC(=O)N2C[C@H]3C[C@@H](C2)c2cccc(=O)n2C3)c1,7,25,0,3,1,nt,nt
COc1ccc(-n2c(-c3ccccc3Br)nc3ccccc3c2=O)cc1,-17,48*,0,3,0,-7,2%
CC(=O)N1CCN(CC(=O)Nc2ccc(C#N)c(Cl)c2)CC1,-9,-4,0,-4,2,nt,nt
CN1CCN(c2ccc(S(=O)(=O)C(F)(F)F)cc2[N+](=O)[O-])CC1,-9,43*,1,-8,7,-4,8%
O=c1c2ccccc2nc(/C=C/c2ccccc2F)n1-c1ccccc1O,9,0,3,-4,11,nt,nt
O=S(=O)(c1ccccc1)N1CCN2CCCC2C1 (stereo not given),-15,57*,1,2,5,0,0%
C=CCn1c(O)c(C=Nc2ccc(OC)cc2C)c(=O)[nH]c1=O,-5,1,29,-4,0,-2,0%
CCNC(=O)[C@H]1O[C@@H](n2cnc3c(N)ncnc32)[C@H](O)[C@@H]1O,-12,45*,1,-1,1,?,-1%
[O-][n+]1onc2c1CCC1N(O)CCC21O (stereo not given),-30*,-3,0,0,0,nt,nt
COc1ccc(Cl)cc1NC(=O)CN1C(=O)CN=C(c2ccccc2)c2cc(Cl)ccc21,0,-1,2,4,5,nt,nt
CCCCCCCCn1sccc1=O,nt,2,0,-6,2,nt,nt
CC1(C)OC(c2ccccc2)=C/C(=C/C=C2C(=O)NC(=O)NC2=O)O1,-5,15,30,-1,52*,-6,?
Nc1ccccc1C(=O)OCC(=O)c1ccc2c(c1)OCCO2,-33*,7,-1,-13,13,nt,nt
CCOc1cc(/C=C2\C(=O)NC(=O)N(CCc3ccc(F)cc3)C2=O)ccc1O,-6,1,2,1,3,nt,nt
COc1cc2[nH]c(=O)n(-c3ccc(C)cc3)c(=O)c2cc1OC,-44*!,2,0,1,1,nt,nt
Cc1ccc(N2C(=O)CC(=O)NC2=O)c(C)c1,-3,109*,1,0,1,0,-1%
O=C1NC(=O)N(CCc2ccc(F)cc2)C(=O)/C1=C\C=C\c1ccccc1,11,0,2,5,6,nt,nt
Cc1ccccc1-n1c(/C=C/c2c(C)[nH]c3ccccc23)nc2ccccc2c1=O,7,0,4,0,10,nt,nt
SMILES,D1 antag,TRHR enhancer-1,TRHR agonist-1,D1 PAM,D1 ag,TRHR enhancer-2,TRHR agonist-2
CCOC(=O)C1(CCOc2ccccc2)CCN(Cc2ccccc2OC)CC1,-30,1,0,3,6,nt,nt
CCn1cc(CN2CCCC(C(=O)c3sccc3C)C2)cn1 (stereo not given),5,1,1,-2,-1,nt,nt
CN1CCN(c2ccc(S(C)(=O)=O)cc2[N+](=O)[O-])CC1,5,-16,0,5,3,nt,nt
O=C(Cn1cc(C(=O)c2ccccc2)c2ccccc21)NCc1ccco1,-17,56*,-2,-5,7,-9,1%
CC(=O)Nc1ccccc1C(=O)OCC(=O)c1ccc2ccccc2c1,6,-3,-1,-8,23,nt,nt
COc1ccc(N=Cc2c(O)n(-c3ccc(C)cc3)c(=O)[nH]c2=O)cc1,2,51*,0,-1,2,?,2%
C=C(CC1CC(O)[C@]2(C)OC3CC4OC5C[C@]6(C)O[C@]7(C)CCC8OC9C[C@]%10(C)OC%11C(C)=CC(=O)OC%11CC%10OC9C[C@@H](C)C8OC7CC6O[C@]5(C)C/C=C\C4OC3CC2O1)C(=O)O (stereo not given in full),8,50*,-1,-4,-2,?,0%
Fc1ccc(N2CCN(Cc3cc4c(cc3Br)OCO4)CC2)cc1,-2,-12,0,3,9,nt,nt
O=c1c2ccccc2nc(/C=C/c2ccccc2O)n1-c1ccccc1O,-22,0,12,-6,31*,nt,nt
CCOC(=O)C1(CCc2ccccc2)CCN(Cc2cccc3c2OCO3)CC1,-42*,0,-5,-8,2,nt,nt
C=CCN(CC#CCOc1ccccc1OC)CC=C,nt,4,-1,-4,0,nt,nt
O=P1(Oc2ccccc2)OCCCS1 (stereo not given),-30*,3,0,-2,1,nt,nt
NC(=O)c1cn(C2OC(CO)C(O)C2O)c2ncnc(N)c12 (stereo not given),4,-7,-1,-2,2,nt,nt
COc1ccc(-c2nc3ccccc3c(=O)n2-c2ccc(OC)cc2)cc1,3,1,-1,-1,-1,nt,nt
Cc1cccc(CN2C(=O)CN=C(c3ccccc3)c3cc(Cl)ccc32)c1,-4,0,-1,0,2,nt,nt
CC(C)N1CCN(Cc2c[nH]c3ccccc23)CC1CCO (stereo not given),2,58*,1,3,3,-1,5%
CCOc1ccc(N2C(=O)/C(=C/c3ccc(C)o3)C(=O)NC2=S)cc1,4,-6,0,-5,4,nt,nt
Cc1ccc(CN2C(=O)c3ccccc3Sc3ccc(C(=O)N4CCC5(CC4)OCCO5)cc32)cc1,-4,-4,0,0,-3,nt,nt
CCOc1ccc(N2C(=O)NC(=O)/C(=C\c3ccc(N4CCCCC4)o3)C2=O)cc1,0,6,31*,2,85*,-4,23µM*
CCCCn1c(O)c(/C=C/C=Nc2ccccc2)c(=O)[nH]c1=O,2,24,41*,-3,71*,5,16µM*
OC(CN1CCCCC1)c1c[nH]c2ccccc12 (stereo not given),-16,-5,0,0,4,nt,nt
CN1CC=C2C(C#N)=C(N)C(C#N)(C#N)C(c3ccncc3)C2C1 (stereo not given),3,9,27,-4,16,-4,?
COc1ccc(CCNCc2c(OC)ccc3ccccc23)cc1,0,8,-1,-6,73*,nt,nt
Cc1[nH]c2ccc(OCc3ccccc3)cc2c1CCN,8,1,0,-3,12,nt,nt

# Assay outcomes (PubChem)
